Legend:
Conditions in all cases: treatment time: 24 h
[1] = test system: A549-ACTB-RAB5A; experiment: lowest phenotypically active concentration; higher = less potent
Procedure, shortened: (§1)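 Live-cell features were measured per well and normalised to solvent control wells after fifteen gene-edited A549, HepG2 and WPMY1 reporter lines had been treated for 24 h at 0.3, 1, 3 or 9 µM in four wells each. A condition was deviating when ≥3 of 4 wells sat beyond the 95th percentile of control Euclidean distances. It was reproducible when the median replicate Pearson correlation exceeded the 95th percentile of non-replicates. Phenotypic activity demanded both.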

[2] = test system: A549-GM130-SQSTM1; experiment: as above
Procedure, shortened: as §1

[3] = test system: WPMY1-GM130-SQSTM1; experiment: as above
Procedure, shortened: as §1

[4] = test system: A549-ACTB-RAB5A; experiment: phenotypically active (imaging signature differs from DMSO and reproducible) at any of 0.3-9 uM (binary (1 = active, 0 = inactive)); higher = active
Procedure, shortened: as §1

[5] = test system: A549-CANX-COX4; experiment: as above
Procedure, shortened: as §1

[6] = test system: A549-GM130-SQSTM1; experiment: as above
Procedure, shortened: as §1

[7] = test system: A549-TP53BP1-CLTA; experiment: as above
Procedure, shortened: as §1

[8] = test system: A549-TUBA1B-RELA; experiment: as above
Procedure, shortened: as §1

[9] = test system: HepG2-ACTB-RAB5A; experiment: as above
Procedure, shortened: as §1

[10] = test system: HepG2-CANX-COX4; experiment: as above
Procedure, shortened: as §1

[11] = test system: HepG2-GM130-SQSTM1; experiment: as above
Procedure, shortened: as §1

[12] = test system: HepG2-TP53BP1-CLTA; experiment: as above
Procedure, shortened: as §1

[13] = test system: HepG2-TUBA1B-RELA; experiment: as above
Procedure, shortened: as §1

[14] = test system: WPMY1-ACTB-RAB5A; experiment: as above
Procedure, shortened: as §1

[15] = test system: WPMY1-CANX-COX4; experiment: as above
Procedure, shortened: as §1

[16] = test system: WPMY1-GM130-SQSTM1; experiment: as above
Procedure, shortened: as §1

[17] = test system: WPMY1-TP53BP1-CLTA; experiment: as above
Procedure, shortened: as §1

[18] = test system: WPMY1-TUBA1B-RELA; experiment: as above
Procedure, shortened: as §1

[19] = test system: A549-TUBA1B-RELA; experiment: lowest phenotypically active concentration; higher = less potent
Procedure, shortened: as §1

[20] = test system: HepG2-ACTB-RAB5A; experiment: as above
Procedure, shortened: as §1

Which “lowest phenotypically active concentration” value [1] does the source give for `COc1ccccc1C(=O)Nc1cc2c(cc1N1CCCC1)n(C)c(=O)n2C` here?
The value was 9 µM.

And the “lowest phenotypically active concentration” value [2]?
Its value is 9 µM.

What about the “lowest phenotypically active concentration” value [3] of the same molecule?
Its value is 9 µM.

What about the phenotypically active [4] of the same molecule?
Its phenotypically active is 1 (active).

What about the phenotypically active [5] of the same molecule?
The phenotypically active was 0 (inactive).

What about the phenotypically active [6] of the same molecule?
Its phenotypically active is 1 (active).

And the phenotypically active [7]?
The phenotypically active was 0 (inactive).

What about the phenotypically active [8] of the same molecule?
Its phenotypically active is 0 (inactive).

And the phenotypically active [9]?
Its phenotypically active is 0 (inactive).

What about the phenotypically active [10] of the same molecule?
Its phenotypically active is 0 (inactive).

What about the phenotypically active [11] of the same molecule?
The phenotypically active was 0 (inactive).

What about the phenotypically active [12] of the same molecule?
The phenotypically active was 0 (inactive).

What about the phenotypically active [13] of the same molecule?
The phenotypically active was 0 (inactive).

What about the phenotypically active [14] of the same molecule?
Its phenotypically active is 1 (active).

And the phenotypically active [15]?
The phenotypically active was 0 (inactive).

And the phenotypically active [16]?
Its phenotypically active is 1 (active).

What about the phenotypically active [17] of the same molecule?
Its phenotypically active is 0 (inactive).

And the phenotypically active [18]?
The phenotypically active was 0 (inactive).

`Nc1ccc(N=Nc2ccccc2)c(N)n1` [phenazopyridine] was tested. Which “lowest phenotypically active concentration” value [1] did it give?
Its value is no more than 0.3 µM.

And the “lowest phenotypically active concentration” value [2]?
The value was 1 µM.

What about the “lowest phenotypically active concentration” value [3] of the same molecule?
Its value is 3 µM.

And the phenotypically active [4]?
Its phenotypically active is 1 (active).

And the phenotypically active [5]?
Its phenotypically active is 0 (inactive).

And the phenotypically active [6]?
Its phenotypically active is 1 (active).

What about the phenotypically active [7] of the same molecule?
Its phenotypically active is 0 (inactive).

And the phenotypically active [8]?
The phenotypically active was 0 (inactive).

What about the phenotypically active [9] of the same molecule?
The phenotypically active was 0 (inactive).

And the phenotypically active [10]?
The phenotypically active was 0 (inactive).

And the phenotypically active [11]?
The phenotypically active was 0 (inactive).

And the phenotypically active [12]?
Its phenotypically active is 0 (inactive).

What about the phenotypically active [13] of the same molecule?
Its phenotypically active is 0 (inactive).

And the phenotypically active [14]?
Its phenotypically active is 0 (inactive).

What about the phenotypically active [15] of the same molecule?
Its phenotypically active is 0 (inactive).

What about the phenotypically active [16] of the same molecule?
Its phenotypically active is 1 (active).

What about the phenotypically active [17] of the same molecule?
Its phenotypically active is 0 (inactive).

What about the phenotypically active [18] of the same molecule?
The phenotypically active was 0 (inactive).

Which “lowest phenotypically active concentration” value [1] does the source give for `Nc1ncnc2c1c(-c1ccc(Oc3ccccc3)cc1)nn2C1CCCC1` here?
The value was 9 µM.

What about the “lowest phenotypically active concentration” value [2] of the same molecule?
Its value is 9 µM.

What about the “lowest phenotypically active concentration” value [19] of the same molecule?
Its value is 3 µM.

And the phenotypically active [4]?
Its phenotypically active is 1 (active).

What about the phenotypically active [5] of the same molecule?
The phenotypically active was 0 (inactive).

And the phenotypically active [6]?
Its phenotypically active is 1 (active).

What about the phenotypically active [7] of the same molecule?
Its phenotypically active is 0 (inactive).

And the phenotypically active [8]?
Its phenotypically active is 1 (active).

What about the phenotypically active [9] of the same molecule?
The phenotypically active was 0 (inactive).

And the phenotypically active [10]?
Its phenotypically active is 0 (inactive).

And the phenotypically active [11]?
The phenotypically active was 0 (inactive).

And the phenotypically active [12]?
Its phenotypically active is 0 (inactive).

And the phenotypically active [13]?
The phenotypically active was 0 (inactive).

What about the phenotypically active [14] of the same molecule?
The phenotypically active was 0 (inactive).

And the phenotypically active [15]?
The phenotypically active was 0 (inactive).

What about the phenotypically active [16] of the same molecule?
The phenotypically active was 0 (inactive).

And the phenotypically active [17]?
Its phenotypically active is 1 (active).

And the phenotypically active [18]?
The phenotypically active was 0 (inactive).

What does the source list for `O=C(Nc1ccc(CN2CCOCC2)cc1)c1ccc(-c2cccc(Cl)c2)o1`?
lowest phenotypically active concentration [1]: 9 µM; lowest phenotypically active concentration [19]: 9 µM; phenotypically active [4]: 1 (active); phenotypically active [5]: 0 (inactive); phenotypically active [6]: 0 (inactive); phenotypically active [7]: 0 (inactive); phenotypically active [8]: 1 (active); phenotypically active [9]: 0 (inactive); phenotypically active [10]: 0 (inactive); phenotypically active [11]: 0 (inactive); phenotypically active [12]: 0 (inactive); phenotypically active [13]: 1 (active); phenotypically active [14]: 0 (inactive); phenotypically active [15]: 0 (inactive); phenotypically active [16]: 0 (inactive); phenotypically active [17]: 0 (inactive); phenotypically active [18]: 0 (inactive)

`CCN1/C(=C/C(C)=O)Sc2ccc(O)cc21` was tested. Which “lowest phenotypically active concentration” value [1] did it give?
The value was 9 µM.

What about the “lowest phenotypically active concentration” value [20] of the same molecule?
Its value is 9 µM.

What about the phenotypically active [4] of the same molecule?
The phenotypically active was 1 (active).

And the phenotypically active [5]?
The phenotypically active was 0 (inactive).

What about the phenotypically active [6] of the same molecule?
The phenotypically active was 0 (inactive).

What about the phenotypically active [7] of the same molecule?
The phenotypically active was 1 (active).

What about the phenotypically active [8] of the same molecule?
Its phenotypically active is 0 (inactive).

And the phenotypically active [9]?
The phenotypically active was 1 (active).

And the phenotypically active [10]?
Its phenotypically active is 0 (inactive).

What about the phenotypically active [11] of the same molecule?
Its phenotypically active is 0 (inactive).

What about the phenotypically active [12] of the same molecule?
The phenotypically active was 0 (inactive).

What about the phenotypically active [13] of the same molecule?
Its phenotypically active is 0 (inactive).

What about the phenotypically active [14] of the same molecule?
The phenotypically active was 1 (active).

And the phenotypically active [15]?
The phenotypically active was 0 (inactive).

What about the phenotypically active [16] of the same molecule?
The phenotypically active was 0 (inactive).

What about the phenotypically active [17] of the same molecule?
The phenotypically active was 1 (active).

What about the phenotypically active [18] of the same molecule?
The phenotypically active was 0 (inactive).

Reference: the supplement of paper PMC7411054
